# Inconclusive results are not listed. A call without a number means that no potency is given here. Activity calls are given as the source filed them. Unless noted, calls come from the whole dose curve; as a rule, active = well fitted curve in the direction sought with a large enough effect in the repeat runs; inconclusive = weak or mixed curves; inactive = no such curve, though single readings can be large; an effect the other way counts as inactive or inconclusive.
# Experiments:
# [1] = qHTS assay to identify small molecule antagonists of the sonic hedgehog signaling (Shh) pathway (AID 1259369; calls by dose curve; note: nearly all actives have a fitted effect of over 45% in size; note: potency is the fitted concentration of half-maximal effect)
# In short: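 Cells are plated and held 4hr at 37 C, compounds (DMSO) are pinned in, conditioned medium is added to stimulate the pathway, and after 24hr luciferase reagent is added for 30min before luminescence is read.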
# [2] = molecular target: Estrogen receptor beta (Homo sapiens) (UniProt Q92731); test: qHTS assay to identify small molecule agonists of the estrogen receptor beta (ER-beta) signaling pathway (AID 1259377; active = well fitted activation curve with a large enough effect in the signal ratio in the repeat runs, not every such curve was filed as active; the % refers to the signal ratio)
# Chain of Estrogen receptor beta (Homo sapiens) (Q92731 whole entry, looked up): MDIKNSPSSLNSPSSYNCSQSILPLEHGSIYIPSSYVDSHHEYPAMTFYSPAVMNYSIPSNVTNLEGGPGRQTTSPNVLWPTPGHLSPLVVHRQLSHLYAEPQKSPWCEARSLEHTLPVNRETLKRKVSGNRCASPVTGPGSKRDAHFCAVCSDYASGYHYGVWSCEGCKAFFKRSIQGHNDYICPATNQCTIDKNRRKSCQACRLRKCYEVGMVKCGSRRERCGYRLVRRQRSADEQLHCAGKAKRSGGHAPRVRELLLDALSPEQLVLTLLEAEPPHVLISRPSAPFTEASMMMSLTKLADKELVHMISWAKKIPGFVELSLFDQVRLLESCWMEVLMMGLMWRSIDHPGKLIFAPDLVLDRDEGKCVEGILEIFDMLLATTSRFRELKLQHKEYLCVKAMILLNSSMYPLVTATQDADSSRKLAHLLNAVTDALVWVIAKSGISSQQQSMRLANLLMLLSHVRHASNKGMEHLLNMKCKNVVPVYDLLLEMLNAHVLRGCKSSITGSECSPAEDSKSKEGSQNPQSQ
# In short: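 ER-beta-UAS-bla HEK293T (GripTite) cells carrying a UAS-driven beta-lactamase reporter, in medium with 2% charcoal-stripped FBS, were exposed to compounds for 16 hr at 37C; LiveBLAzer B/G FRET substrate was then added and fluorescence read after 2 hours at room temperature.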
# [3] = molecular target: Estrogen receptor beta (Homo sapiens) (UniProt Q92731); test: qHTS assay to identify small molecule antagonists of the estrogen receptor beta (ER-beta) signaling pathway (AID 1259378; active = well fitted inhibition curve with a large enough effect in the signal ratio in the repeat runs, not every such curve was filed as active; the % refers to the signal ratio; note: potency is the fitted concentration of half-maximal effect)
# In short: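 ER-beta-UAS-bla HEK293T (GripTite) cells in 2% charcoal-stripped FBS medium were preincubated 6 hr at 37C, dosed with compound, then stimulated with 1 nM E2 (final) for 16 hr; beta-lactamase reporter read by B/G FRET fluorescence after 2 hr substrate loading.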
# [4] = qHTS assay to identify small molecule agonists of the estrogen receptor beta (ER-beta) signaling pathway - cell viability counter screen (AID 1259380); note: nearly all actives have a fitted effect of over 30% in size; note: potency is the fitted concentration of half-maximal effect
# In short: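 Cytotoxicity is measured in parallel with the reporter screen: after 16 hr compound exposure at 37C and a 2 hr LiveBLAzer step, CellTiter-Glo is added to the same ER-beta-UAS-bla HEK293T wells and luminescence read after 30 min.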
# [5] = qHTS assay to identify small molecule antagonists of the estrogen receptor beta (ER-beta) signaling pathway - cell viability counter screen (AID 1259382); note: nearly all actives have a fitted effect of over 55% in size; note: potency is the fitted concentration of half-maximal effect
# In short: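 Cytotoxicity counter screen multiplexed with the beta-lactamase antagonist assay: GripTite HEK293T ER-beta-bla cells were treated 16 hr with test chemicals in the presence of 1nM 17-beta-estradiol, and viability was measured by CellTiter-Glo.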
# [6] = molecular target: Estrogen receptor (Homo sapiens) (UniProt P03372); test: qHTS assay to identify small molecule agonists of the estrogen receptor alpha (ER-alpha) signaling pathway in the presence of an antagonist (AID 1259383; calls by dose curve; note: top concentration of the series differs between compounds; nearly all actives have a fitted effect of over 15% in size)
# Chain of Estrogen receptor (Homo sapiens) (P03372 whole entry, looked up): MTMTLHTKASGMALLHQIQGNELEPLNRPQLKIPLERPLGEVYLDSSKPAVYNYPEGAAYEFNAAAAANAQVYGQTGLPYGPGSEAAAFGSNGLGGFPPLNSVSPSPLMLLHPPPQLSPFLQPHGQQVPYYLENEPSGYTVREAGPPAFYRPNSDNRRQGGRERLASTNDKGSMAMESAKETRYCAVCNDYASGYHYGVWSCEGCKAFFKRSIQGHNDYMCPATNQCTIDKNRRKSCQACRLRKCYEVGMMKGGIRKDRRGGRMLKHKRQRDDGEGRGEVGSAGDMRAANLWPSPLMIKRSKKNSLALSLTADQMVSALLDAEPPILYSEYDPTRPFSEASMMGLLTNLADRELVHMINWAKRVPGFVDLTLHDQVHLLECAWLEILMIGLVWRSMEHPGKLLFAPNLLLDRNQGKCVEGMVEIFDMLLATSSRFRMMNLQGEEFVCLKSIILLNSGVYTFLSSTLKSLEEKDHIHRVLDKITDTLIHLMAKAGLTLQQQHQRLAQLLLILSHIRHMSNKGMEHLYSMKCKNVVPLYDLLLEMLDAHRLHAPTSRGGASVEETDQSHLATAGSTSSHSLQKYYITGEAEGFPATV
# In short: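 Agonist-mode confirmation in the presence of the ER antagonist ICI-182,780 at 10.0nM final. Breast-derived VM7Luc4E2 reporter cells were exposed to compounds for 22hr, and ERE-driven luciferase was quantified by luminescence.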
# [7] = qHTS assay to identify small molecule agonists or antagonists of the thyroid stimulating hormone receptor (TSHR) signaling pathway - wild type cell line counter screen (AID 1259384; calls by dose curve)
# In short: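 Wild-type HEK293 cells were plated 18 h at 37 C/5% CO2, pin-dosed with compound plus Ro20-1724 medium, held 30 min at room temperature, then given cAMP-d2 and anti-cAMP-cryptate; fluorescence was read after 1 h. Fifteen concentrations, triplicate.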
# [8] = molecular target: Thyrotropin receptor (Homo sapiens) (UniProt P16473); test: qHTS assay to identify small molecule antagonists of the thyroid stimulating hormone receptor (TSHR) signaling pathway (AID 1259385; calls by dose curve; note: nearly all actives have a fitted effect of over 20% in size)
# Chain of Thyrotropin receptor (Homo sapiens) (P16473 whole entry, looked up): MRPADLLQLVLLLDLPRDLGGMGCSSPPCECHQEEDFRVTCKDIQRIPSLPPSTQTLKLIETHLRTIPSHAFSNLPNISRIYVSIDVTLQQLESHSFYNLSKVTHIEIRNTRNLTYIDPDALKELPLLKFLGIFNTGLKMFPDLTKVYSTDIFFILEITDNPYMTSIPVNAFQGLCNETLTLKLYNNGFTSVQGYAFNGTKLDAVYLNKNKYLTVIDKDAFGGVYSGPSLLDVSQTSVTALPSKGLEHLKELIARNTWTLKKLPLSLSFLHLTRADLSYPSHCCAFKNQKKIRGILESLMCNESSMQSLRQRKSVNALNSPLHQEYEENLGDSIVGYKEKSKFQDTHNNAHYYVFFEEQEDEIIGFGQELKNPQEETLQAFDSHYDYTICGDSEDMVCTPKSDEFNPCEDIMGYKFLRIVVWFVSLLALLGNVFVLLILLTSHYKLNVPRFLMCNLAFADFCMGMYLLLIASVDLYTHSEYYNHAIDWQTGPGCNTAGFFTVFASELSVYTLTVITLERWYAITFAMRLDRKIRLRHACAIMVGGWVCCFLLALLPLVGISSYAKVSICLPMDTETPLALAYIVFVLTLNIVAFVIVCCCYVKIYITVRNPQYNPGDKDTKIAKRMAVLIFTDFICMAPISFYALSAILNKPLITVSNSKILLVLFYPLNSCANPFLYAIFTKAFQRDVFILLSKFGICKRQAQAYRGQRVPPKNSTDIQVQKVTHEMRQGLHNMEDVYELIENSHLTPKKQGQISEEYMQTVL
# In short: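 TSHR-HEK293 cells were plated and held 18 h at 37C/5% CO2, then given compound plus Ro20-1724 and stimulated with TSH at 1.5 ng/mL final. After 30 min at room temperature, cAMP was detected with cAMP-d2/anti-cAMP-cryptate (1 h) by fluorescence.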
# [9] = qHTS assay to identify small molecule agonists of the estrogen receptor alpha (ER-alpha) signaling pathway in the presence of an antagonist - cell viability counter screen (AID 1259386);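 note: series mostly up to about 92 µM; cells exposed to compounds for 22 h at 37 °C before the viability read; nearly all actives have a fitted effect of over 30% in size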
# In short: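 Cytotoxicity was measured in parallel with the ERE-luciferase agonist screen, in the same wells. The cells were VM7Luc4E2, which endogenously express ER-alpha, and treatment was with compounds plus 10.0nM ICI-182,780 for 22hr.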
# [10] = molecular target: Progesterone receptor (Homo sapiens) (UniProt P06401); test: qHTS assay to identify small molecule agonists of the progesterone receptor (PR) signaling pathway (AID 1346784; calls by dose curve; note: nearly all actives have a fitted effect of over 30% in size)
# Chain of Progesterone receptor (Homo sapiens) (P06401 whole entry, looked up): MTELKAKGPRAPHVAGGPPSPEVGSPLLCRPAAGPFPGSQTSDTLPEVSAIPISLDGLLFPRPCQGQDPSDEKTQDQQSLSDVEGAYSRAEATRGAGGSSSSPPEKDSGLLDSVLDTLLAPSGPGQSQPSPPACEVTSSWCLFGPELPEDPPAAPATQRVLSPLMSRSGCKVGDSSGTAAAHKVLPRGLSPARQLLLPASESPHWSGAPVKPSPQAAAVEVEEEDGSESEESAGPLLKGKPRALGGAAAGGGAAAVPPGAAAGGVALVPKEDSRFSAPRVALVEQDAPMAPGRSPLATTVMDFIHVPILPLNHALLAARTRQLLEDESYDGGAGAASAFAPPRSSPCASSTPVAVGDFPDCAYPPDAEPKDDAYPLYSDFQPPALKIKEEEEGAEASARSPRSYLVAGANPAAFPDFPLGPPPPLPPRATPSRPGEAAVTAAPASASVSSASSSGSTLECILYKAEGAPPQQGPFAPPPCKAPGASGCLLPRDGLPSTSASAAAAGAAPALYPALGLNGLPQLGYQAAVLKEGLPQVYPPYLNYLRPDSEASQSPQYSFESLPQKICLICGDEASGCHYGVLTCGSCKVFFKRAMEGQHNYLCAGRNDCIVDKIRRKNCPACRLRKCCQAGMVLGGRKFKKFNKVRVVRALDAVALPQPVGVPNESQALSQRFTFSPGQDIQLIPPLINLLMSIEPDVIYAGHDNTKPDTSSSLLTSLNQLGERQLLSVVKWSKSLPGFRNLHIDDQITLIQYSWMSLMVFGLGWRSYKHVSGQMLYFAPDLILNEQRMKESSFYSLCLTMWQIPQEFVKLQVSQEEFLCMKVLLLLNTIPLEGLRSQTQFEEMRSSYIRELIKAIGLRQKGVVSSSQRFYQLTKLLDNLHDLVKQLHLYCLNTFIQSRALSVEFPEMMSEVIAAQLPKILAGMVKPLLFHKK
# In short: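 PR-UAS-bla HEK 293T cells carrying a UAS-driven beta-lactamase reporter were seeded in medium with 2% charcoal-stripped FBS, preincubated 6 hr at 37C, then exposed to compounds in DMSO for 16 hr; agonism was read by LiveBLAzer B/G FRET fluorescence.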
# [11] = molecular target: Progesterone receptor (Homo sapiens) (UniProt P06401); test: qHTS assay to identify small molecule antagonists of the progesterone receptor (PR) signaling pathway (AID 1346795; active = well fitted inhibition curve with a large enough effect in the signal ratio in the repeat runs, not every such curve was filed as active; the % refers to the signal ratio; note: potency is the fitted concentration of half-maximal effect)
# In short: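 PR-UAS-bla HEK293T cells carrying a UAS-driven beta-lactamase reporter were plated in medium with 2% charcoal-stripped FBS and rested 6 hr at 37C. Compounds were added with 1 nM R5020 (final) for 16 hr, then FRET substrate loaded 2 hr at room temperature.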
# [12] = qHTS assay to identify small molecule antagonists of the progesterone receptor (PR) signaling pathway - cell viability counter screen (AID 1346798); note: nearly all actives have a fitted effect of over 50% in size; note: potency is the fitted concentration of half-maximal effect
# In short: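 PR-UAS-bla HEK293T cells in medium with 2% charcoal-stripped FBS were treated with compounds plus R5020 for 16 hr at 37C. Cell viability was then read by CellTiter-Glo luminescence after 30 min at room temperature in the same wells.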
# [13] = qHTS assay to identify small molecule antagonists of the TGF-beta/Smad signaling pathway - cell viability counter screen (AID 1346824); note: nearly all actives have a fitted effect of over 50% in size; note: potency is the fitted concentration of half-maximal effect
# In short: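 SBE-bla HEK 293T cells were plated overnight at 37 C, then given compounds in DMSO plus TGF-beta1 (added as 0.25 ng/mL solution) for 5 hr. After the bla read, CellTiter-Glo was added to the same wells and luminescence read after 30 min at room temperature.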
# [14] = qHTS assay to identify small molecule agonists of the TGF-beta/Smad signaling pathway (AID 1346859; active = well fitted activation curve with a large enough effect in the signal ratio in the repeat runs, not every such curve was filed as active; the % refers to the signal ratio; note: series mostly up to about 77 µM)
# In short: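 HEK 293T cells stably carrying a beta-lactamase reporter driven by the Smad binding element were seeded overnight, exposed to DMSO-dissolved compounds for 5 hr at 37 C, 5% CO2, then loaded with FRET substrate for 2 hr at room temperature.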
# [15] = qHTS assay to identify small molecule agonists of the androgen receptor (AR) signaling pathway in the presence of an antagonist - cell viability counter screen (AID 1259379); note: nearly all actives have a fitted effect of over 25% in size; note: potency is the fitted concentration of half-maximal effect
# In short: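 Cytotoxicity is assessed by CellTiter-Fluor in MDA-kb2 cells carrying an MMTV-driven luciferase reporter. Cells receive 3.0uM nilutamide plus compounds at 15 concentrations and incubate 16 hr at 37C without CO2 before fluorescence reading.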
# [16] = molecular target: Thyrotropin-releasing hormone receptor (Homo sapiens) (UniProt P34981); test: qHTS assay to identify small molecule antagonists of the thyrotropin-releasing hormone receptor (TRHR) signaling pathway (AID 1346877; active = well fitted inhibition curve with a large enough effect in the repeat runs, not every such curve was filed as active; note: series mostly up to about 51 µM)
# Chain of Thyrotropin-releasing hormone receptor (Homo sapiens) (P34981 whole entry, looked up): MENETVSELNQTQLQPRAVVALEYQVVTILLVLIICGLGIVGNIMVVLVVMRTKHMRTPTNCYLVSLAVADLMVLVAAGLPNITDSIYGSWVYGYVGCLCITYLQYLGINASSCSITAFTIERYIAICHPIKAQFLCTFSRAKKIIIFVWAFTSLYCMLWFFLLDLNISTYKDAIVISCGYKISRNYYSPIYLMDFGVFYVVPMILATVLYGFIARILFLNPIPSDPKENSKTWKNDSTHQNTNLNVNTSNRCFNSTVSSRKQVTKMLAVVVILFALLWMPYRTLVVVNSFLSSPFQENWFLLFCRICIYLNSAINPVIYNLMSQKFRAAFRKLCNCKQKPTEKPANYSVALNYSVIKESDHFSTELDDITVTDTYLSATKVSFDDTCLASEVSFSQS
# In short: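 Antagonism is measured as suppression of the calcium response to 1 nM TRH in TRHR-HEK293 cells that have been dye-loaded for 2 h at 37 °C after overnight plating. Each compound is tested at 15 concentrations in triplicate.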
# [17] = molecular target: Thyrotropin-releasing hormone receptor (Homo sapiens) (UniProt P34981); test: qHTS assay to identify small molecule agonists of the thyrotropin-releasing hormone receptor (TRHR) signaling pathway (AID 1346891; calls by dose curve; note: series mostly up to about 58 µM)
# In short: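 TRHR-expressing HEK293 cells were plated 18 h at 37 °C/5% CO2, loaded with calcium dye 2 h at 37 °C, then given compound in DMSO; fluorescence was read kinetically for 3 min at 1 s intervals.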
# [18] = qHTS assay to identify small molecule agonists of the TGF-beta/Smad signaling pathway - cell viability counter screen (AID 1346829); note: top concentration of the series differs between compounds; nearly all actives have a fitted effect of over 45% in size
# In short: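 Luminescence from CellTiter-Glo, read after a 30 min room-temperature incubation, gives cell viability of SBE-bla HEK 293T cells treated 5 hr with compounds at 37 C.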
# [19] = qHTS assay to identify small molecule agonists of the progesterone receptor (PR) signaling pathway - cell viability counter screen (AID 1346799; calls by dose curve; note: nearly all actives have a fitted effect of over 45% in size)
# In short: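 PR-UAS-bla HEK293T cells, 3,000 per well in medium with 2% charcoal-stripped FBS, were preincubated 6 hr at 37C, then exposed to compounds for 16 hr; viability was read as CellTiter-Glo luminescence after 30 min at room temperature.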
# [20] = molecular target: Androgen receptor (Homo sapiens) (UniProt P10275); test: qHTS assay to identify small molecule agonists of the androgen receptor (AR) signaling pathway in the presence of an antagonist (AID 1259381; calls by dose curve; note: nearly all actives have a fitted effect of over 15% in size)
# Chain of Androgen receptor (Homo sapiens) (P10275 whole entry, looked up): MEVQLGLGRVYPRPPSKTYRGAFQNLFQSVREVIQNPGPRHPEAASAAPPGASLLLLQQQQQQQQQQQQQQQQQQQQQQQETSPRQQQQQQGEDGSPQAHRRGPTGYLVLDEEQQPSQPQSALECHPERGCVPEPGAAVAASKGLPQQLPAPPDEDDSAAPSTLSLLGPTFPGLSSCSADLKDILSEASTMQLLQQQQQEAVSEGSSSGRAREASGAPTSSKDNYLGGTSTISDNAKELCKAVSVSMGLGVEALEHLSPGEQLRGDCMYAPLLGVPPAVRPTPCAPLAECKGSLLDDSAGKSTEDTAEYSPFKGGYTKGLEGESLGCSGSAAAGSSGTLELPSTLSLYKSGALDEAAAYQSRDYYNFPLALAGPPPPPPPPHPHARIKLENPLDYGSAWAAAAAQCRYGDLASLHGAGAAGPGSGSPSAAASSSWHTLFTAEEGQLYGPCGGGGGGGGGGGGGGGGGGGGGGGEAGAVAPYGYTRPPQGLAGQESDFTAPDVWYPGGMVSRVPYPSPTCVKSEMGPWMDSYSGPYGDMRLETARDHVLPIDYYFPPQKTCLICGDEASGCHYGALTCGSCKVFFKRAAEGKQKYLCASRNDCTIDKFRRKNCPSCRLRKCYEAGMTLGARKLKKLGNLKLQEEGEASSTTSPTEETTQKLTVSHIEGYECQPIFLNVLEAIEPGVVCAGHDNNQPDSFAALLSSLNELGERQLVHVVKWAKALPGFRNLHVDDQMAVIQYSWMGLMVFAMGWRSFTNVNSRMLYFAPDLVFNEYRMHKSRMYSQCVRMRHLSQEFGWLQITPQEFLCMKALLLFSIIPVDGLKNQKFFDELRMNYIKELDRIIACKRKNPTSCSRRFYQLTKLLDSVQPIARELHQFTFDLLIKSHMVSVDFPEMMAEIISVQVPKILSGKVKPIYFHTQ
# In short: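 Agonist-mode confirmation screen: human MDA-kb2 cells stably expressing luciferase under an MMTV promoter bearing AR and GR response elements, co-treated with 3.0uM nilutamide (final). Luminescence measured after 16hr compound incubation.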
Structure (SMILES),Potency [1],Potency [2],Potency [3],Potency [4],Potency [5],Potency [6],Potency [7],Potency [8],Potency [9],Potency [10],Potency [11],Potency [12],Potency [13],outcome [14],Potency [15],Potency [16],Potency [17],Potency [18],Potency [19],Potency [20]
O=C(O)CCCCCCNC1c2ccccc2CCc2ccccc21,inactive,inactive,inactive,inactive,inactive,inactive,inactive,inactive,inactive,inactive,inactive,inactive,inactive,inactive,–,–,–,–,–,–
CC(C)c1c(CN(C)C(C)Cc2ccccc2)n(C)n(-c2ccccc2)c1=O (configuration not stated),inactive,inactive,21.1 µM (active),6.68 µM (active),inactive,inactive,inactive,–,inactive,inactive,–,–,inactive,–,inactive,inactive,inactive,–,–,–
CCC1COC(Cn2cncn2)(c2ccc(Cl)cc2Cl)O1 (configuration not stated),54.5 µM (active),inactive,inactive,inactive,inactive,inactive,inactive,inactive,inactive,inactive,27.3 µM (active),inactive,inactive,inactive,inactive,inactive,inactive,inactive,–,–
Brc1cccc(-c2ccccc2)c1,inactive,inactive,inactive,inactive,inactive,inactive,–,–,inactive,inactive,inactive,inactive,inactive,inactive,inactive,inactive,inactive,inactive,inactive,–
O=[N+]([O-])c1ccc(CCl)cc1,inactive,inactive,inactive,inactive,inactive,inactive,inactive,inactive,inactive,inactive,inactive,–,inactive,inactive,inactive,–,–,inactive,inactive,–
CSSC,15.5 µM (active),inactive,inactive,inactive,inactive,–,inactive,inactive,inactive,inactive,–,–,inactive,inactive,inactive,–,inactive,inactive,–,–
CC(=O)C(Cl)C(=O)N(C)C (configuration not stated),inactive,inactive,–,inactive,inactive,inactive,inactive,inactive,–,inactive,inactive,inactive,inactive,inactive,inactive,inactive,inactive,inactive,inactive,–
Nc1cc(Cl)ccc1Cl,inactive,inactive,inactive,inactive,inactive,–,inactive,inactive,inactive,inactive,inactive,inactive,inactive,inactive,–,inactive,inactive,inactive,inactive,–
[O]=[Cr][O][Cr]=[O],inactive,inactive,–,inactive,inactive,inactive,–,–,inactive,inactive,inactive,inactive,inactive,inactive,inactive,–,inactive,inactive,inactive,–
CC1CN1 (configuration not stated),inactive,inactive,–,inactive,inactive,inactive,inactive,inactive,inactive,inactive,inactive,inactive,inactive,inactive,inactive,–,–,–,inactive,–
CC(Cl)CCl (configuration not stated),inactive,inactive,–,inactive,inactive,inactive,inactive,inactive,inactive,inactive,–,–,inactive,inactive,inactive,–,–,–,–,–
CCCCCCC[CH2][Sn]([Cl])([Cl])[CH2]CCCCCCC,inactive,inactive,–,–,inactive,inactive,inactive,inactive,inactive,–,–,–,inactive,inactive,inactive,inactive,inactive,inactive,–,inactive
CCC[CH2][Sn]([CH2]CCC)([CH2]CCC)[CH2]CCC,13.7 µM (active),inactive,–,27.3 µM (active),43.3 µM (active),–,inactive,inactive,–,–,24.3 µM (active),43.3 µM (active),38.9 µM (active),–,13.7 µM (active),inactive,inactive,–,–,–
ClSC(Cl)(Cl)Cl,inactive,inactive,–,inactive,inactive,inactive,inactive,inactive,–,inactive,–,inactive,inactive,inactive,inactive,inactive,inactive,inactive,inactive,–
CC(Cc1ccc(OCC(=O)O)cc1)NCC(O)c1csc(C(F)(F)F)n1 (configuration not stated),inactive,inactive,–,inactive,inactive,inactive,inactive,inactive,–,inactive,inactive,inactive,inactive,inactive,inactive,inactive,inactive,–,–,–
COP(=O)(OC)Oc1ccc([N+](=O)[O-])cc1,inactive,inactive,inactive,inactive,inactive,inactive,inactive,inactive,–,–,–,–,inactive,inactive,–,–,inactive,inactive,–,–
CC(C)C(Nc1ccc(C(F)(F)F)cc1Cl)C(=O)OC(C#N)c1cccc(Oc2ccccc2)c1 (configuration not stated),43.6 µM (active),inactive,–,inactive,inactive,inactive,–,–,inactive,inactive,–,inactive,inactive,inactive,inactive,–,–,–,–,–
CC(C)Br,inactive,inactive,–,–,inactive,inactive,inactive,inactive,inactive,inactive,–,–,inactive,inactive,inactive,–,inactive,inactive,inactive,–
